# Sfp PPTase inh: qHTS Assay for Inhibitors of Bacillus subtilis Sfp phosphopantetheinyl transferase (PPTase); 4'-phosphopantetheinyl transferase ffp (Bacillus subtilis), Q9F4F7; Biochemical Sfp PPTase activity, qHTS; Potency, µM, for the others: largest response in the series, negative = inhibition, actives largely listed as inhibitors; 3.5% of 310,000 active; AID 1490, 2009;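 note: the enzyme is Sfp with the accession as filed and its product quenches rhodamine fluorescence; potency is the fitted concentration of half-maximal effect; 0% = enzyme reaction without inhibitor and -100% = no enzyme wells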
#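 Step 1, compound plus 15 nM Sfp-PPTase, 15 min, room temperature. Step 2, add rhodamine-CoA (5 uM) and BHQ-2-YbbR (12.5 uM). Step 3, read 525/598 nm fluorescence at 0 and 30 min.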
# Tau ThT inhib: qHTS for Inhibitors of Tau Fibril Formation, Thioflavin T Binding. recombinant tau K18 P301L, heparin-induced fibrillization, ThT fluorescence. Potency, µM (highest dose often 57.4 µM), for the others: top-dose activity, negative = inhibition, hits mostly inhibitors. 2.1% of 270,000 active; note: potency is the fitted concentration of half-maximal effect; nearly all actives have a fitted effect of over 55% in size
# Target sequence (P10636 561-689 P618L limits assumed): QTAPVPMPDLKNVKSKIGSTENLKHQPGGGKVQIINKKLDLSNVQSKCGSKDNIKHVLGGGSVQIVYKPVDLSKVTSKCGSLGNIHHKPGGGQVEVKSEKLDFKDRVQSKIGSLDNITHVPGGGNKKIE
#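 Using a mix of unlabeled (15 uM) and Alexa 594-labeled (0.24 uM) tau K18 P301L, heparin-triggered fibrillization over 6 hr at 37 C was scored by ThT fluorescence.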
# FBPA coupling cs: qHTS Assay for Inhibitors of Fructose-1,6-bisphosphate Aldolase from Giardia Lamblia: Coupling assay counterscreen; 0.67% of 290,000 active; activity change, negative = inhibition, % at 58.2 µM, hits read low; coupling enzyme system counterscreen, AmpLite Red fluorescence; in the data active = activity change below about -30%
#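 Compounds tested against the coupling enzymes alone at 57.5 uM final; readout was AmpLite Red fluorescence (525/598 nm) after 20 min at RT.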
# Tau FP inhib: qHTS for Inhibitors of Tau Fibril Formation, Fluorescence Polarization | 0.39% of 280,000 active | K18 P301L tau heparin fibrillization, Alexa594 FP, 6 h | Potency, µM (series often up to 57.7 µM), for the others: at the highest dose activity, negative = inhibition, usual class: inhibitors; note: potency is the fitted concentration of half-maximal effect; nearly all actives have a fitted effect of over 55% in size
#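 Human K18 P301L fragment (15 uM unlabeled plus 0.24 uM Alexa 594-labeled) in 100 mM sodium acetate pH 7 with compound, aggregation induced by 20 uM heparin for 6 hr at 37 C. ThT (30 uM) added for 1 hr, then Alexa 594 FP read.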
# Tau fluor cs: Counterscreen qHTS for Inhibitors of Tau Fibril Formation, Fluorescence Polarization; AID 1463, 2008; Potency, µM (doses to about 57.7 µM), for inactives: at the top dose activity change, negative = decrease; tau K18 P301L (four-repeat tau fragment) Alexa594 fluorescence, heparin fibrillization; 0.93% of 280,000 active; note: potency is the fitted concentration of half-maximal effect; nearly all actives have a fitted effect of over 55% in size
#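 Human K18 P301L tau (15 uM unlabeled plus 0.24 uM Alexa 594-labeled, final) in 100 mM sodium acetate pH 7 was mixed with compound and 20 uM heparin and incubated 6 hr at 37 C.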
# Sfp inh conf: Confirmation qHTS Assay for Inhibitors of Bacillus subtilis Sfp phosphopantetheinyl transferase (PPTase); shares compounds with Sfp PPTase inh; Sfp PPTase enzymatic assay, qHTS titration; Potency, µM (series often up to 114 µM), without a hit: top-dose activity change, negative = inhibition, hits mostly inhibitors; 79% of 380 active;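 note: potency is the fitted concentration of half-maximal effect; plate controls were uninhibited Sfp reaction for no effect and no enzyme control for full effect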
# Target sequence (Q9F4F7 whole entry, looked up): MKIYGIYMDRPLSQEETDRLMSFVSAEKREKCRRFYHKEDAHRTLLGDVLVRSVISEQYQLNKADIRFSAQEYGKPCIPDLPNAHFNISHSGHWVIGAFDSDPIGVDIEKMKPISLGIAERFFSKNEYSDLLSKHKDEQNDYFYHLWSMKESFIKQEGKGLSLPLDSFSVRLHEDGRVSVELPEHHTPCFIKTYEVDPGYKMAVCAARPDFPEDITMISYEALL
# Sfp PPTase gel: Gel-Based Assay for Inhibitors of Bacillus subtilis Sfp phosphopantetheinyl transferase (PPTase); shares compounds with Sfp PPTase inh; purified Sfp, gel-based phosphopantetheinylation read-out; Potency, µM, usual class: inhibitors; 20% of 210 active; AID 2707, 2010;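 active = potency below 100 µM; inconclusive = dose-dependent response but potency above 100 µM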;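 note: band intensities scaled against SCH202676 control wells before curve fitting; potency is an IC50 for inhibitors of Sfp transfer activity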
# * marks the source's active call; other numbers are inactive results; i = inactive; u = inconclusive; x = no result given; ! = not confirmed by another sample; [ ] = remark or other dose. The list is not random: actives were taken first. Their share in the collection is about 5.2%. Unless noted, calls come from the whole dose curve; as a rule, active = well fitted curve in the direction sought with a large enough effect; inconclusive = small, poorly fitted or top-dose-only effect, or another doubt; inactive = no such curve, though single readings can be large; an effect the other way counts as inactive or inconclusive. Unless noted, % is set by controls: 0 for no effect and ±100 for the full control effect.
SMILES,Sfp PPTase inh,Tau ThT inhib,FBPA coupling cs,Tau FP inhib,Tau fluor cs,Sfp inh conf,others
CCOC(=O)c1c(NC(=O)c2ccccc2Cl)sc2c1CCc1ccccc1-2,11µM*,u,-1,-13%,-29%,9.4µM*,
O=C(CO)[C@@H](O)C(O)[C@@H](O)CO (stereo partly drawn),0%,x,0,x,x,x,
CC1CN(CC(=O)Nc2cc(S(=O)(=O)N3CCCC3)ccc2Cl)CC(C)O1 (stereo not drawn),9%,-8%,6,-2%,-5%,x,
COc1ccc(C(=O)Oc2ccc(F)cc2C(=O)/C=C/c2ccc(OC)c(OC)c2)cc1,1%,-10%,-2,7%,0%,x,
CCC1Oc2ccc(C)cc2N(CC(=O)NCc2ccc(F)cc2)C1=O (stereo not drawn),x,-3%,x,-2%,-15%,x,
COC(=O)CSC1=C(C#N)C(c2ccc(C)o2)CC(=O)N1 (stereo not drawn),-12%,-6%,0,6%,1%,x,
O=C(NCCc1ccccc1Cl)c1cc2ccccn2n1,x,-12%,x,3%,-8%,x,
Cc1ccc(S(=O)(=O)N2CCC(C(=O)Nc3ccc(C)c(Cl)c3)CC2)cc1,x,-14%,x,u,u,x,
C=C1C(=O)[C@]23[C@H](O)[C@H]1CC[C@H]2[C@@]12COC3(O)[C@H](O)[C@@H]1C(C)(C)CC[C@@H]2O,13µM*,-20%,3,-7%,-1%,26µM*,Sfp PPTase gel=u
O=C(NCc1ccccc1)c1ccc(CS(=O)(=O)c2c(Cl)cccc2Cl)o1,x,3%,x,-5%,-7%,x,
CN1CCC(=C2c3ccccc3C=Cc3ccccc32)CC1,45µM*!,-10%,1,u,-9%,83µM*,Sfp PPTase gel=i
Cc1ccc(C2c3[nH]c4ccccc4c3CCN2C(=O)CCc2ccccc2)cc1 (stereo not drawn),x,-2%,x,-3%,-6%,x,
Cc1ccc(-c2nn[nH]n2)o1,25µM*,-2%,1,-5%,2%,12µM*,Sfp PPTase gel=i
COC(=O)c1c(NC(=O)c2ccc(C)o2)sc2c1CCCCC2,14µM*,u,-7,-9%,-11%,37µM*,Sfp PPTase gel=i
Cc1ccc(C2=NN=C(NC(=O)CSc3nncn3C)SC2)cc1,8.9µM*,22µM*,-2,u,-18%,26µM*,
COC(=O)C1=C(C)N(Cc2ccccc2)C(=NCc2ccco2)N[C@H]1c1ccc(Br)cc1,-7%,x,0,x,x,x,
O=C(c1cccc(Cl)c1)N(Cc1cccc(F)c1)C1CCS(=O)(=O)C1 (stereo not drawn),x,4%,x,-6%,-4%,x,
CCCCCCCCCCCC,5%,x,0,x,x,x,
O=C(O)CC1S/C(=N/N=C/C=C/c2ccccc2[N+](=O)[O-])NC1=O (stereo not drawn),4%,-15%,-1,4%,-6%,x,
Cc1cc(N/N=C/c2ccccc2)nc(NCc2ccccc2)n1,u,-12%,0,-5%,u,x,
Cn1ccnc1C(O)c1cc(C(C)(C)C)c(O)c(C(C)(C)C)c1 (stereo not drawn),45µM*,u,-1,-4%,0%,47µM*,
COC(=O)Cn1c(-c2ccc(OC)cc2)c(-c2ccc(OC)cc2)nnc1=O,50µM*,x,3,x,x,8%,
CCCCN(CCCC)CC(O)c1cc(Cl)cc2c1-c1ccc(Cl)cc1/C2=C/c1ccc(Cl)cc1 (stereo not drawn),45µM*,x,x,x,x,42µM*,Sfp PPTase gel=u
CC1=CSC2=NC(=O)/C(=C\c3cccn3-c3ccc([N+](=O)[O-])cc3)C(=N)N12,1µM*,u,0,4%,1%,37µM*,Sfp PPTase gel=i
COc1cccc(OCC(=O)NCCS(=O)(=O)N2CCN(c3ccccc3F)CC2)c1,x,-3%,x,6%,-3%,x,
SMILES,Sfp PPTase inh,Tau ThT inhib,FBPA coupling cs,Tau FP inhib,Tau fluor cs,Sfp inh conf,others
COCCCNC(=O)c1ccc(C2SCC(=O)N2Cc2ccco2)cc1 (stereo not drawn),u,-9%,1,1%,-3%,x,
Nc1c(C(=O)NCCN2CCOCC2)c2nc3ccccc3nc2n1-c1ccc2c(c1)OCO2,-24%,u,-6,1%,-17%,x,
CCCCS(=O)(=O)Nc1ccc(C)cn1,40µM*,u,-51*,-17%,-16%,47µM*,Sfp PPTase gel=i
CCCCC1CN2C(CCC(C)C2c2ccc(Br)cc2)C(=O)O1 (stereo not drawn),17%,-2%[11.5 µM],0,-1%[11.6 µM],-3%[11.6 µM],x,
CCOc1cc(CNC(=O)CSc2n[nH]c(-c3ccccc3)n2)cc(OCC)c1OCC,x,-6%,x,-8%,-15%,x,
CCN(CC)c1ccc(/C=C/c2nc3ccccc3s2)cc1,18µM*,u,0,3%,u,33µM*,Sfp PPTase gel=i
CCOC(=O)c1c(N2C(=O)CC(Sc3ccccc3C(=O)O)C2=O)sc2c1CCCC2 (stereo not drawn),3.5µM*,u,13,-6%,0%,42µM*,
CCN1CCc2nc(N)sc2C1,11µM*,-12%,-4,-6%,-2%,12µM*,Sfp PPTase gel=u
Cc1cc(O)c(C2=Nc3ccccc3SC(c3ccc(Cl)cc3)C2)c(=O)o1 (stereo not drawn),14µM*,u,0,-14%,-11%,53µM*,Sfp PPTase gel=u
Cc1nc(=S)c2ccccc2[nH]1,-22%,-6%,-2,-7%,-6%,x,
COC(=O)c1[nH]c2ccccc2c1NC(=O)Oc1ccccc1,11µM*,u,-1,-2%,-14%,u,
Cc1ccc(-n2c(Cc3cccn3C)nnc2SCC(=O)NCc2ccco2)cc1,6.3µM*,-1%,-1,-5%,4%,u,Sfp PPTase gel=i
Cc1ccc(Cn2c(=O)n(CCCCC(=O)NCCc3ccc(Cl)cc3)c(=O)c3ccccc32)cc1,x,-2%,x,-2%,-7%,x,
O=C1CC[C@H](C(=O)N[C@@H]2C[C@H]2c2ccccc2)N1,6%,x,x,x,x,x,
Oc1ccc(NCc2ccccc2OCc2ccccc2)cc1,25µM*,14µM*,-48*,13µM*!,10µM*[quencher],11µM*,Sfp PPTase gel=u
O=C(CSc1nnc(-c2cccnc2)n1Cc1ccco1)NCc1ccc2c(c1)OCO2,-4%,7%,0,5%,5%,x,
Cc1ccc(-n2c(-c3cc(C)n(C)n3)n[nH]c2=S)cc1,u,-1%,3,-5%,0%,x,
O=C(O)Cc1coc2ccc3ccccc3c12,-4%,7%,0,5%,9%,x,

# Bioassay records (PubChem BioAssay)
